# Data published in PubChem BioAssay AID703 (NMMLSC, 2007).
# Values without a mark were called inactive. How the calls were made is not given here.
# Biological target: Integrin alpha-4 (Homo sapiens) (UniProt P13612)
# Experiment: VLA-4 ligand binding increase, concentration series – cell-based, LDV-FITC binding, flow cytometry, dose response (AID 703)
# Conditions: Jurkat cells, active compounds read high
# Chain of Integrin alpha-4 (Homo sapiens) (P13612 whole entry, looked up): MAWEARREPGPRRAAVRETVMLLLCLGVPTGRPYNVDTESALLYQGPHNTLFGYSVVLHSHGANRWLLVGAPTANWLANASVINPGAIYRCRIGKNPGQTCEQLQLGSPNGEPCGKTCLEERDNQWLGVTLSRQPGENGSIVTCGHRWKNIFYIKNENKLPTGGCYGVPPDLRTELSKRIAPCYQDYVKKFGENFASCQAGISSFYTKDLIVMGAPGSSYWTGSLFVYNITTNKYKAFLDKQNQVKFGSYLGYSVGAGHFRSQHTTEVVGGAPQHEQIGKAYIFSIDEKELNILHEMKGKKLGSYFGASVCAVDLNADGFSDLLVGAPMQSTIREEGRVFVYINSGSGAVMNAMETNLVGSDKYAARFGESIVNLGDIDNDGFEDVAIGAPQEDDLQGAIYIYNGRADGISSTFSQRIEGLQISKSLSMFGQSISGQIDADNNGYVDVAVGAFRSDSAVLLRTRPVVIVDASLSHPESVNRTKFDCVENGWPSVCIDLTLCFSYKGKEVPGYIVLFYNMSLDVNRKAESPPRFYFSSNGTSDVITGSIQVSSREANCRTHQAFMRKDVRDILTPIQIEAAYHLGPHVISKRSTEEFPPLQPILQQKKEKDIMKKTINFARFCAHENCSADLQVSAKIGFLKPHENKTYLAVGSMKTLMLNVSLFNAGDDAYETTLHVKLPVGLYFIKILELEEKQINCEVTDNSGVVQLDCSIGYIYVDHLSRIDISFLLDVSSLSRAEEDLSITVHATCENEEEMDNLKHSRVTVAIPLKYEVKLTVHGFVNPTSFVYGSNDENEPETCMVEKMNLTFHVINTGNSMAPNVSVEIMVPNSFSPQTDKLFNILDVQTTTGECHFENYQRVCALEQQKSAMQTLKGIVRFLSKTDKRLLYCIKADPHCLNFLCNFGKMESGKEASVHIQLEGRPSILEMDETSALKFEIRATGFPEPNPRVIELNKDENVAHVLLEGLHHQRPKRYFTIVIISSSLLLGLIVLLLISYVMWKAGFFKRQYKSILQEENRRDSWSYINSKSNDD
smiles,measurement,value
O=c1c2ccccc2[se]n1-c1ccccc1,activation at 0 C,0
